Screening data as filed in PubChem.
KKLEB tox: reduces viability of KKLEB cystic fibrosis airway cells. KKLEB CF airway cells viability, ATPlite luminescence, overnight; hits give low values; cells stimulated with P. aeruginosa culture filtrate. activity change (cytotoxicity), % at 5 µM. 360,000 tested, 0.36% active. AID 602141;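 active = corrected activity change at or below -50% at 5 µM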
EWS-Fli block: EWS/Fli transcriptional activity inhibition; A673 NR0B1-luciferase reporter, viability-normalised; inhibition, % at 12.6 µM; 350,000 tested, 0.67% active; AID 651661;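 active = mean inhibition of at least 50% after viability correction, with every replicate also passing that limit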;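 note: firefly luciferase signal divided by Alamar Blue viability fluorescence both relative to DMSO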
CF NFkB inh: blocks PAF-induced NF-kB reporter in cystic fibrosis cells; KKLEB NF-kB-GFP reporter, GFP fluorescence overnight; inhibition, % at 5 µM; 360,000 tested, 0.86% active;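 active = at least 50% inhibition at 5 µM, scaled per plate between neutral and stimulator controls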;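 note: PAF is a Pseudomonas aeruginosa culture filtrate used as stimulus; plate controls were PAF-stimulated DMSO wells for no effect and unstimulated DMSO wells for full effect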
HIF-2a block: inhibitors of HIF-2a; 786-0 RCC cells HIF-2a reporter, luciferase luminescence, overnight; inhibition, % at 18.8 µM; 360,000 tested, 0.72% active;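 active = inhibition of the luminescence signal of 40% or more relative to plate controls, in a single-dose primary screen at 18.75 µM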
PAX8 reporter: PAX8 transcriptional activity inhibition | RMG-I TPO-luciferase reporter, SteadyGlo, 24 h | inhibition, % at 12.6 µM | 360,000 tested, 1.2% active | AID 652154;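 active = mean replicate inhibition at least 60% with every replicate also reaching 60%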;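 note: luciferase light reporting Pax8 driven TPO promoter activity; plate controls were median of neutral control wells for no effect and mitoxantrone controls for full effect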
Numbers without * were called inactive; / = no result given; ! = not active in a repeat. This is a sample that favours compounds with a hit; in the whole collection about 2.1% have one here.

SMILES	KKLEB tox	EWS-Fli block	CF NFkB inh	HIF-2a block	PAX8 reporter
O=C(NCc1ccc2c(c1)OCO2)c1nc(S(=O)(=O)Cc2ccccc2)ncc1Cl	-21.9	/	83.5*	19.3	22.4
CCOc1ccc(NC(=O)COc2ccc(C(=O)NCCc3ccccc3)cc2)cc1	4.7	-8.9	3.7	17.2	72.7*
C[C@@H]1CCCCO[C@@H](CN(C)C(=O)Nc2ccc(F)cc2)[C@H](C)CN([C@@H](C)CO)C(=O)c2cc(N(C)C)ccc2O1	/	6.9	/	/	12.4
C[C@@H]1CN([C@@H](C)CO)C(=O)c2cc(NC(=O)Nc3ccccc3)ccc2O[C@@H](C)CCCCO[C@H]1CN(C)Cc1ccc(Cl)c(Cl)c1	/	-7.3	/	/	80.8*
Cc1cccn2c(=O)c3cc(C(=O)NCCN4CCOCC4)c(=N)n(Cc4ccc(F)cc4)c3nc12	-8.7	/	-4.6	22.8	74.8*
CCC1CCCCN1S(=O)(=O)c1ccc(NC(=O)C2CCN(C(=O)c3ccco3)CC2)cc1 (stereo unspecified)	-8.3	3.8	8.8	26.8	64.0*
COc1ccc2c3c(n(C)c2c1)[C@H](CO)N(C(=O)c1ccc(F)cc1)CC31CN(CC2CC2)C1	/	16.1	/	/	/
CCc1ccc(C=C2SC(=S)N(CCCC(=O)Nc3ccc(C(=O)O)cc3)C2=O)cc1	-12.5	24.5	5.8	50.9*	45.3
O=C1C=C(c2ccc3ncccc3c2)C[C@@H](c2ccc3c(c2)OCO3)C1	-15.2	62.6*	32.4	-10.8	14.5
OC(c1cc(C(F)(F)F)nc2c(C(F)(F)F)cccc12)C1CCCCN1 (stereo unspecified)	-19.7	59.0*	29.3	17.9	22.1
COc1ccc(NC(=O)N(C)C[C@H]2Oc3cc(C#CCC(C)C)ccc3S(=O)(=O)N([C@H](C)CO)C[C@H]2C)cc1	/	-1.4	/	/	71.6*
C[C@H](CO)N1C[C@H](C)[C@H](CN(C)CC2CC2)Oc2c(NC(=O)C3CCOCC3)cccc2C1=O	/	-17.1	/	/	-7.8
Cc1ccc(S(=O)(=O)Nc2ccc3c(c2)CC(=O)N([C@H](C)CO)C[C@H](C)[C@H](CN(C)Cc2ccc(C(F)(F)F)cc2)O3)cc1	/	8.7	/	/	22.7
Cc1ccc(-c2ccc3c(c2)O[C@H](CN(C)Cc2ccccn2)[C@@H](C)CN([C@H](C)CO)S3(=O)=O)cc1	/	62.7*	/	/	/
C[C@@H]1CN([C@@H](C)CO)C(=O)Cc2cc(NS(=O)(=O)c3ccc(Cl)cc3)ccc2O[C@@H]1CN(C)CC1CCCCC1	/	-9.1	/	/	106.3*
Cc1ccc2nc(-c3ccco3)c(Nc3ccccc3)n2c1	11.3	/	-23.8	-35.2	/
C[C@@H]1CN([C@H](C)CO)C(=O)c2cc(NC(=O)Nc3ccccc3)ccc2O[C@@H](C)CCCCO[C@@H]1CN(C)Cc1ccc(Cl)c(Cl)c1	/	8.7	/	/	85.6*
Cc1ccc(C2=C(O)c3ccccc3C(=O)C2=O)cc1	-0.3	7.5	14.3	0.9	4.6
CCc1nnc(NC(=O)c2nc(S(=O)(=O)Cc3ccccc3)ncc2Cl)s1	-94.3*	/	90.2*	54.4*	24.2
O=C(Nc1ccc(OCC(F)(F)C(F)F)c(C(F)(F)F)c1)c1ccccc1O	-50.7*	/	49.5	-177.0	99.9*
C[C@H]1CN([C@@H](C)CO)C(=O)Cc2cc(NS(=O)(=O)c3ccc(Cl)cc3)ccc2O[C@H]1CN(C)CC1CC1	/	-4.5	/	/	/
NC(COCc1ccccc1)c1csc(NC(=O)Nc2cccc(C(F)(F)F)c2)n1 (stereo unspecified)	-82.7*	24.5	85.5*	11.6	7.5
COc1ccc(NC(=O)C2CCCN(CCCc3ccccc3)C2)cc1OCC(C)C (stereo unspecified)	-8.6	61.1*	14.9	22.1	40.2
O=C1CCCCCN1C(=O)c1ccccc1	-4.4	-3.5	9.7	-1.7	-9.7
O=C(c1ccc2c(Cl)c3c(nc2c1)CCCC3)N1CCN(c2ccc(F)cc2)CC1	-13.9	5.1	28.7	6.7	16.5
SMILES	KKLEB tox	EWS-Fli block	CF NFkB inh	HIF-2a block	PAX8 reporter
CO[C@H]1CN(C)C(=O)c2cc(NC(=O)C3CC3)ccc2OC[C@@H](C)N(C(C)=O)C[C@@H]1C	/	-4.7	/	/	0.2
NS(=O)(=O)c1ccc(NC(=O)c2cc(Cl)sc2Cl)cc1	21.6	8.2	-7.5	-18.2	62.8*
O=C(Nc1ccccc1)C1=C[C@H](c2ccc(C(F)(F)F)cc2)C[C@H](OCCCCO)O1	-8.6	-88.6	-1.6	-186.0	87.2*!
Cc1noc(C)c1S(=O)(=O)Nc1ccc2c(c1)CC(=O)N([C@@H](C)CO)C[C@H](C)[C@@H](CN(C)C(=O)Nc1cccc3ccccc13)O2	/	0.5	/	/	/
C[C@@H]1CN([C@H](C)CO)C(=O)c2cc(NC(=O)C3CCCCC3)ccc2O[C@@H](C)CCCCO[C@@H]1CN(C)S(=O)(=O)c1ccc(F)cc1	/	0.4	/	/	7.5
COc1ccc(C#Cc2ccc([C@@H]3[C@H](CO)N4CCCCN(C(=O)Nc5ccccc5)C[C@@H]34)cc2)cc1	/	69.7*	/	/	54.0
CN(C)CC(CCC(CN(C)C)C(=O)c1ccccc1)C(=O)c1ccccc1 (stereo unspecified)	-61.4*	/	90.4*	93.7*	/
O=C(Nc1nc2ccc(F)cc2s1)C1=COCCO1	2.9	68.7*	-40.0	18.0	12.8
C[C@@H]1CN([C@@H](C)CO)C(=O)c2cc(NS(C)(=O)=O)ccc2O[C@@H](C)CCCCO[C@H]1CN(C)C(=O)CCCN(C)C	/	-2.6	/	/	-22.1
C[C@H]1CN([C@@H](C)CO)S(=O)(=O)c2ccc(C#Cc3ccncc3)cc2O[C@H]1CN(C)C(=O)C1CCCCC1	/	6.4	/	/	75.7*
Cc1oc2ccc(O)c(CN3CCOCC3)c2c1C(=O)c1ccc(Cl)cc1	-10.6	/	31.0	8.0	/
COc1cccc(C(=O)Nc2ccc3c(c2)C(=O)N(C)C[C@@H](OC)[C@H](C)CN(C(=O)C2CCC2)[C@H](C)CO3)c1	/	-6.1	/	/	-1.1
CC1=CN2C(=N)/C(=C/c3ccc([N+](=O)[O-])o3)C(=O)N=C2S1	-48.7	55.6*	51.3*	66.7*	14.3
CCOC(=O)N1CCN(C2=C(NS(=O)(=O)c3ccc(Br)cc3)C(=O)c3ccccc3C2=O)CC1	12.0	-17.4	58.5*	2.3	10.7
COc1cccc(OC)c1C(=O)NCCc1ccccc1	-10.1	7.3	8.8	12.3	1.8
N/C(Cc1ccc(Cl)cc1)=N\OC(=O)c1ccccc1	-1.0	/	-12.0	-16.4	/
CO[C@H]1CN(C)C(=O)c2ccc(NC(=O)NC(C)C)cc2OC[C@@H](C)N(C)C[C@@H]1C	/	0.3	/	/	/
CC(=O)Nc1cccc(-c2ccnc3c2CC(C)(C(=O)NCc2cccs2)O3)c1 (stereo unspecified)	-13.7	60.3*	0.0	18.6	13.2
Cc1cccc(NC(c2ccc(O)cc2)c2ccc3ccc(C)nc3c2O)n1 (stereo unspecified)	-13.6	/	45.8	54.6*	/
C[C@H]1CN([C@@H](C)CO)C(=O)c2cccc(NC(=O)Nc3cccc4ccccc34)c2O[C@@H]1CN(C)S(=O)(=O)c1ccc(F)cc1	/	-6.9	/	/	/
Cc1nnc(NC(=O)CSc2ncnc3scc(-c4ccccc4)c23)s1	1.3	/	17.0	22.9	0.2
CCC(=O)N1C[C@H](C)[C@@H](OC)CN(C)C(=O)c2cc(NC(=O)c3cc(C)on3)ccc2OC[C@H]1C	/	-1.6	/	/	/
